A short description of assay [1]: P-glycoprotein substrates identified in KB-8-5-11 adenocarcinoma cell line, qHTS therapeutic library screen (AID 1346987). Note: nearly all actives have a fitted effect of over 65% in size. Note: potency is the fitted concentration of half-maximal effect. The essentials: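 Human cervical adenocarcinoma KB-8-5-11 cells, selected in colchicine to over-express P-gp and assayed without it, were exposed for 72 h to titrated compounds. An ATP-based luminescent viability signal gave AC50.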
Assay [2] concerns the target Calcium and integrin-binding protein 1 (Homo sapiens) (UniProt Q99828). Kind of assay: Primary qHTS for Identification of Calcium Integrin Binding Protein 1 (CIB1) Competitor (AID 1508620).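 Note: GST tagged CIB1 binding a fluorescein labelled alphaIIb integrin peptide tracer; top concentration of the series differs between compounds; % is set by controls: 0 for no effect and ±100 for the full control effect.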 The procedure, abridged:
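Fluorescence polarization competition: GST-tagged CIB1 (1 uM final) preincubated with compound 15 min at room temperature, then FITC-labelled alphaIIb peptide (100 nM final) added. After 15 min at room temperature, polarization read at Ex 480/Em 540.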
(In general: qHTS replaces the single test concentration by a dilution series.)

Assay [3] deals with Phospholipid hydroperoxide glutathione peroxidase GPX4 (Homo sapiens) (UniProt P36969). Kind of assay: Primary qHTS Assay for Inhibitors of Recombinant Selenoprotein Glutathione Peroxidase 4 (GPX4) (AID 1845192). Note: % is set by controls: 0 for no effect and ±100 for the full control effect; nearly all actives have a fitted effect of over 65% in size. The procedure, abridged:
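Steps: GPX4 plus compound, 30 min RT; add GR/GSH/NADPH master mix; start with cumene hydroperoxide; read 340/450 nm fluorescence at 0 and 15 min. Finals were 200 nM GPX4, 1 mM GSH, 0.5 mM CHP, 0.5 mM NADPH, 100 nM GR.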

Assay [4] has as its target Luciferin 4-monooxygenase (Photinus pyralis) (UniProt P08659). Kind of assay: Primary firefly luciferase (FLuc) qHTS assay for identification of artifact compounds. (AID 1845220).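 Note: plate controls were DMSO vehicle for no effect and no enzyme for full effect; nearly all actives have a fitted effect of over 60% in size.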 Conditions: outcome: dose series up to 54.1 µM unless noted. The essentials:
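Titrated compounds were incubated 15 min at RT, protected from light, with luciferin and ATP at 10 uM; reaction started with 10 nM FLuc, luminescence imaged at 5 min, and concentration-response fitted by Hill equation.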

Assay [5] relates to Nanoluciferase (engineered Oplophorus gracilirostris luciferase). Kind of assay: Primary Nanoluciferase (NLuc) qHTS assay for identification of artifact compounds. (AID 1845222).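 Note: NLuc secreted into diluted conditioned medium of S16 cells; 0% = DMSO and -100% = no enzyme.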 The procedure, abridged: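 qHTS format, against NLuc in S16 cell-conditioned medium. Nano-Glo substrate 1:100 was added after 15 min at room temperature. Luminescence was taken after a further 5 min.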

In another assay the test system is CRL-7250. Put plainly: Cytotoxic Profiling of Annotated Libraries Using Quantitative High-Throughput Screening (AID 1296008). For max response: % is set by controls: 0 for no effect and ±100 for the full control effect. Note: nearly all actives have a fitted effect of over 60% in size. Note: potency is the fitted concentration of half-maximal effect. The settings on record: Five cell lines viability, CellTiter-Glo ATP luminescence, 48-72 h; max response: stronger effect = lower value. The essentials:
(§1)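 Cells exposed to compounds for 48 or 72 hr at 37 degrees Celsius. Viability read as ATP-coupled luminescence with CellTiter-Glo after 10 min at room temperature.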

Another assay concerns HaCat. The assay is described as above. The settings on record: Five cell lines viability, CellTiter-Glo ATP luminescence, 48-72 h; max response: stronger effect = lower value. The procedure, abridged:
as §1
(In ATP-based viability assays light output follows the ATP content of the culture.)

A further assay relates to NIH3T3. The assay is described as above. The settings on record: Five cell lines viability, CellTiter-Glo ATP luminescence, 48-72 h; max response: stronger effect = lower value. The procedure, abridged: as §1
A further assay deals with C33A. Kind of assay: Primary qHTS to identify gynecologic anti-cancer compounds using libraries of approved drugs and bioactive compounds (AID 1345084). Note: nearly all actives have a fitted effect of over 55% in size. Note: potency is the fitted concentration of half-maximal effect. The settings on record: Gynecologic cancer cell panel viability, ATPlite luminescence, 48 h; series mostly up to 57.5 µM. The essentials:
(§2)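 In this quantitative HTS, cell killing is estimated from loss of ATP-dependent luciferase light. Cells see five compound concentrations over a 48 h exposure.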

The next assay has as its system CAOV3. The description is as above. The settings on record: Gynecologic cancer cell panel viability, ATPlite luminescence, 48 h; series mostly up to 57.5 µM. The essentials:
as §2

A further assay relates to CASKI. The assay is described as above. Conditions: Gynecologic cancer cell panel viability, ATPlite luminescence, 48 h; series mostly up to 57.5 µM. The essentials:
as §2

The test system of another assay is Es-2. The assay is described as above. The settings on record: Gynecologic cancer cell panel viability, ATPlite luminescence, 48 h; series mostly up to 57.5 µM. The essentials: as §2
A further assay relates to Hek293T. The assay is described as above. The settings on record: Gynecologic cancer cell panel viability, ATPlite luminescence, 48 h, control line for the selectivity index; series mostly up to 57.5 µM. The essentials: as §2
A further assay has as its system JEG-3. The description is as above. Conditions: Gynecologic cancer cell panel viability, ATPlite luminescence, 48 h; series mostly up to 57.5 µM. The essentials: as §2
For another assay, the system named is OV90. The assay is described as above. The settings on record: Gynecologic cancer cell panel viability, ATPlite luminescence, 48 h; series mostly up to 57.5 µM. The procedure, abridged:
as §2

The next assay concerns PA-1. The assay is described as above. The settings on record: Gynecologic cancer cell panel viability, ATPlite luminescence, 48 h; series mostly up to 57.5 µM. The essentials: as §2
Another assay deals with Tov-21-G. Described as above. The settings on record: Gynecologic cancer cell panel viability, ATPlite luminescence, 48 h; series mostly up to 57.5 µM. The essentials: as §2
The test system of another assay is Tov112D. Described as above. Conditions: Gynecologic cancer cell panel viability, ATPlite luminescence, 48 h; series mostly up to 57.5 µM. The procedure, abridged: as §2
A short description of assay [6]: Primary qHTS for inhibitors of nuclear receptor binding SET domain protein 2 (NSD2) in an isogenic RCH-ACV NSD2 p.E1099K mutant (9B) (AID 1645876). Note: potency is the fitted concentration of half-maximal effect; nearly all actives have a fitted effect of over 70% in size.
A further assay relates to HEK293. Put plainly: Cytotoxic Profiling of Annotated Libraries Using Quantitative High-Throughput Screening (AID 1296008). For max response: % is set by controls: 0 for no effect and ±100 for the full control effect. Note: nearly all actives have a fitted effect of over 60% in size. Note: potency is the fitted concentration of half-maximal effect. Conditions: Five cell lines viability, CellTiter-Glo ATP luminescence, 48-72 h; max response: stronger effect = lower value. The essentials: as §1

SMILES strings stand for the structures. Unmarked numbers belong to inactive results. Records with an inconclusive call do not appear. The source made the active and inactive calls. Calls come from the whole dose curve; as a rule, active = well fitted curve in the direction sought with a large enough effect; inconclusive = small, poorly fitted or top-dose-only effect, or another doubt; inactive = no such curve, though single readings can be large; an effect the other way counts as inactive or inconclusive.

Phospholipid hydroperoxide glutathione peroxidase GPX4 (Homo sapiens), sequence (P36969 whole entry, looked up): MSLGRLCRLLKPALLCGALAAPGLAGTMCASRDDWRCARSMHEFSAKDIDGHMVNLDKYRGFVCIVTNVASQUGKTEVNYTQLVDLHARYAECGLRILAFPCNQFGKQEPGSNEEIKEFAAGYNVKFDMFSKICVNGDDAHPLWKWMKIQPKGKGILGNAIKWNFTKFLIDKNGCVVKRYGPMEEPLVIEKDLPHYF
Calcium and integrin-binding protein 1 (Homo sapiens), sequence (Q99828 whole entry, looked up): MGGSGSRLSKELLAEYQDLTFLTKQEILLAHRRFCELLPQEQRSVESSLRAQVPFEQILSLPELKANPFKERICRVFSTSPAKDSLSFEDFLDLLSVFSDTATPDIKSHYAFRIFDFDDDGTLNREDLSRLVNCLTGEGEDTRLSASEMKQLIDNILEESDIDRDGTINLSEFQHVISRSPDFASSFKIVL

For `CCCCCn1cc(C(=O)Oc2cccc3cccnc23)c2ccccc21`, the Potency entry (in assay [1]; in assay [2]; in assay [3]; in [5]; with C33A; with CAOV3) was “inactive” throughout. Moreover, the Potency result in the assay with CASKI, in the assay with Es-2, in the assay with Hek293T, in the assay on JEG-3, in the assay on OV90 and in the assay with PA-1 was “inactive” each time. Besides, the Potency entry with Tov-21-G and in the assay with Tov112D was “inactive” in each case. Further, the call (in [4]; in the assay with CRL-7250) was inactive. The max response was 2.86% in the assay with HaCat and -5.3% in the assay with NIH3T3.
With `C=C1C(=O)CC2OC2(C)CC2OC(=O)C(=C)C2C(O)C1OC(=O)/C(C)=C\C` (stereo not given), the Potency entry (in assay [2]; in assay [3]; in assay [5]; in the assay on JEG-3; in the assay with OV90; with Tov112D) was “inactive” in each case. In addition, the Potency in [6] is 2.26 µM (active); with CRL-7250 it was 10.1 µM (active); in the assay with HEK293, 4.53 µM (active). The molecule was classed as inactive in assay [4].
`COc1cc(O)c2c(c1)CCC[C@@H](O)[C@H](O)C(=O)/C=C\C[C@H](C)OC2=O`: the Potency was 14.3 µM (active) in [1]; 8.01 µM (active) in assay [6]; 5.08 µM (active) in the assay with CRL-7250; 6.4 µM (active) in the assay with HEK293; 11.2 µM (active) in the assay on Hek293T; 1.78 µM (active) in the assay with Tov-21-G. Also, the Potency result (in assay [2]; in assay [3]; in assay [5]; in the assay on PA-1) was “inactive” in each case. In assay [4], the result was inactive.
Turning to `CC1=CC2OC3CC(O)[C@](C)([C@@]2(C)C(O)C1=O)[C@]31CO1` (stereo not given in full), the Potency entry (in assay [2]; in assay [3]; in assay [5]; in the assay on CAOV3; in the assay with JEG-3) was “inactive” in each case. Besides, the Potency in assay [6] was 5.15 µM (active); in the assay on CRL-7250, 5.8 µM (active); in the assay on HEK293, 5.17 µM (active); with NIH3T3, 4.11 µM (active); in the assay with Es-2, 8.91 µM (active); with Hek293T, 3.16 µM (active). Also, the Potency in the assay on PA-1 is 3.16 µM (active). The result in assay [4] was inactive.
In the case of `COC1CCCC(C)OC(=O)Cc2cc(O)cc(O)c2C(=O)C1` (stereo not given), the Potency in assay [1] was 4.04 µM (active); in assay [6], 2.84 µM (active); in the assay with CRL-7250, 14.3 µM (active); in the assay on HEK293, 3.6 µM (active); in the assay with PA-1, 11.2 µM (active). The Potency entry (in assay [2]; in [3]; in [5]; with CAOV3; in the assay with CASKI; in the assay with OV90) was “inactive” throughout. Moreover, the Potency entry in the assay on Tov-21-G is “inactive”. The molecule was classed as inactive in assay [4].
Regarding `CN1CCC2=C(C1)c1ccccc1Cc1ccccc12`, the Potency entry (in assay [1]; in [2]; in [5]; with C33A; in the assay on CAOV3; in the assay with CASKI) was “inactive” in each case. Further, the Potency result with Es-2, in the assay with Hek293T, with JEG-3, in the assay with OV90, in the assay with PA-1 and with Tov-21-G was “inactive” throughout. Also, the Potency result in the assay with Tov112D is “inactive”. In addition, the molecule was classed as inactive (in [4]; in the assay with CRL-7250; in the assay on HaCat). In addition, in the assay on NIH3T3, the max response was 0.135%.
`C=C(C)[C@@]12O[C@@H]1[C@@]1(C)C(=CC2=O)CC[C@@H](OC(C)=O)[C@@H]1C`: the Potency in assay [1] was 5.17 µM (active); in [6], 4.59 µM (active); in the assay with CRL-7250, 6.51 µM (active); in the assay on HEK293, 3.26 µM (active); in the assay on NIH3T3, 3.66 µM (active); in the assay on Tov-21-G, 10 µM (active). Further, the Potency result (in assay [2]; in assay [3]; in assay [5]; in the assay on CAOV3; in the assay on CASKI; in the assay on JEG-3) was “inactive” each time. In addition, the result in assay [4] was inactive.
